Results reported in PubChem BioAssay AID435005 (Broad Institute, 2010).
Among all 300,000 compounds or so, about 2,400 (0.8%) were called active.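 How the source made its calls: active means Every replicate reaches about 75%, or at least half do and their mean reaches it too (limit read from the data); inconclusive means At least half of replicates reach the limit but their mean does not; inactive means Under half of replicates reach the limit.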 Many of the other results were omitted from the sample, so actives are more common in it than they were.

Assay: INS-1E beta cell survival under cytokines – luminescence, primary screen (AID 435005);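 further: 0% = cytokine-treated negative control wells and 100% = positive control rescue; higher means more ATP so stronger rescue from cytokine killing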
Settings: INS-1E cytokine-induced death, ATP luminescence, 48 h; hits give high values; percent of positive-control rescue, neutral wells zero; concentration not given here
For `c1ccc2cc(CCCc3cc4ccccc4cn3)ncc2c1`, the protection from apoptosis was -10.4% (inactive). With `CCOc1ccc2nc(NC(=O)c3cc([N+](=O)[O-])ccc3N3CCOCC3)sc2c1` the protection from apoptosis was 32.1% (inactive). In the case of `C/C(N)=C(/C#N)C(=O)COC(=O)c1cc(-c2ccccc2)nc2ccc(Br)cc12`, the protection from apoptosis is reported as 7.58% (inactive). In the case of `Clc1cccc(N=C2NN=C(c3ccc4c(c3)OCCO4)CS2)c1`, the protection from apoptosis is reported as 83.6% (active). For `O=C(CN1C(=O)NC2(CCCCCC2)C1=O)NCc1ccc(F)cc1`, the protection from apoptosis was -3.82% (inactive). With `CC(=O)c1c(C)[nH]c(C(=O)COc2ccc3c(C)cc(=O)oc3c2)c1C` the protection from apoptosis was -1.3% (inactive). In the case of `COc1c(O)ccc2c1CN1CCc3cc4c(cc3C1C2)OCO4` (stereo not drawn), the protection from apoptosis is reported as -2.11% (inactive). In the case of `Cc1ccc(-c2c[n+](CC(=O)Nc3ccccc3)c3n2CCC3)cc1`, the protection from apoptosis is reported as -4.97% (inactive). For `Cc1ccc(S(=O)(=O)N2[C@@H](c3ccc(Br)cc3)C(C(=O)O)=C[C@H]2CC2CCCC2)cc1`, the protection from apoptosis was -9.97% (inactive). In the case of `CC1CCCCC1NCC(=O)Nc1ccccc1C(=O)Nc1ccccc1` (stereo not drawn), the protection from apoptosis is reported as 4.75% (inactive). For `O=C(N/N=C/c1ccccn1)c1cccnc1`, the protection from apoptosis was -0.0642% (inactive). With `Cc1ccc(-c2nn(-c3ccccc3)cc2/C=C/C(=O)Nc2cccc(S(N)(=O)=O)c2)cc1` the protection from apoptosis was 120% (active). With `O=C(COC(=O)c1ccccn1)NNC(=O)c1ccc(Br)cc1` the protection from apoptosis was -13.1% (inactive). With `C=CC[C@H](CC(=O)NCCO)C(=O)N[C@@H](COC(=O)[C@@H](CC=C)Cc1ccc(F)cc1)Cc1c[nH]c2ccccc12` the protection from apoptosis was 6.33% (inactive). With `O=C(Cc1ccccc1)Nc1ccc(NC(=O)c2cccnc2)cc1` the protection from apoptosis was -0.0371% (inactive). In the case of `C[C@H](CO)N1C[C@H](C)[C@@H](CN(C)S(=O)(=O)c2ccc(F)cc2)Oc2ccc(NC(=O)CCC(F)(F)F)cc2C1=O`, the protection from apoptosis is reported as -4.6% (inactive). In the case of `COc1ccc2cc1Oc1ccc(cc1)C[C@H]1c3cc(c(OC)cc3CCN1C)Oc1c(O)c(OC)cc3c1[C@H](C2)N(C)CC3`, the protection from apoptosis is reported as 98.5% (active). With `COc1cc(OC)c(OC)cc1/C=N/Nc1ncnc2c1[nH]c1ccc(C)cc12` the protection from apoptosis was 6% (inactive). In the case of `COc1ccc(N(C(=O)c2cccnc2)S(=O)(=O)c2ccc3c(c2)n(C)c(=O)n3C)cc1`, the protection from apoptosis is reported as -8.54% (inactive). With `Cc1cccc(-n2ncc3c(=O)[nH]c(SCC(=O)Nc4cc(C)on4)nc32)c1` the protection from apoptosis was 1.12% (inactive). In the case of `O=C(CNC(=O)c1ccccc1F)OCC(=O)c1c[nH]c2ccccc12`, the protection from apoptosis is reported as -14.7% (inactive). In the case of `COc1ccc(C(CCNCc2ccccc2F)c2ccc(F)cc2)cc1` (stereo not drawn), the protection from apoptosis is reported as 1.89% (inactive). With `CCCCN(C(=O)C1=NN(c2cc(C)ccc2C)C(=O)CC1)c1c(N)n(CCC)c(=O)[nH]c1=O` the protection from apoptosis was 1.47% (inactive). In the case of `NNC(=O)c1nnn(-c2nonc2N)c1CN1CCCC1`, the protection from apoptosis is reported as 0.21% (inactive). In the case of `CC[C@H]1CN2CCc3cc(OC)c(OC)cc3[C@@H]2C[C@@H]1C[C@H]1NCCc2cc(OC)c(OC)cc21`, the protection from apoptosis is reported as 81.8% (active). For `CCCOc1ccc(Cc2c(O)nc(SC)[nH]c2=O)cc1C`, the protection from apoptosis was -2.93% (inactive). In the case of `O=C(Nc1c2c(nc3ccccc13)CCCC2)c1ccccc1Br`, the protection from apoptosis is reported as -2.43% (inactive). For `CCOc1ccccc1C1CC(c2ccccc2)Nc2nc(N)nn21` (stereo not drawn), the protection from apoptosis was 2.14% (inactive). With `O=C(COC(=O)COc1ccccc1F)Nc1cccc(S(=O)(=O)N2CCCCC2)c1` the protection from apoptosis was -4.07% (inactive). In the case of `c1ccc(NCc2cccc3ccccc23)nc1`, the protection from apoptosis is reported as -6.69% (inactive). For `Cc1cc(C(=O)NC2CCCc3c2cnn3-c2cccc(C)c2C)c(C)o1` (stereo not drawn), the protection from apoptosis was 41.6% (inactive). With `S=c1[nH]nc(-c2cc(-c3ccccc3)n[nH]2)n1/N=C/c1c2ccccc2cc2ccccc12` the protection from apoptosis was 10.1% (inactive). For `N#Cc1ccc(Oc2cc(C(F)(F)F)nc(-c3ccccn3)n2)cc1`, the protection from apoptosis was -3.82% (inactive). For `O=C(NCc1ccc2c(c1)OCO2)c1cc([N+](=O)[O-])ccc1N1CCOCC1`, the protection from apoptosis was 12.9% (inactive). With `COc1ccccc1/C=N\Nc1cc(C)nc(-n2nc(C)cc2C)n1` the protection from apoptosis was 85.5% (active). In the case of `COc1ccccc1CNC(=O)COC(=O)c1cccs1`, the protection from apoptosis is reported as -8.13% (inactive). For `COc1ccccc1N(CC(=O)Nc1ccc(C)cc1Cl)S(=O)(=O)c1cccs1`, the protection from apoptosis was -11% (inactive). In the case of `CCN(CC)C(=O)[C@H]1CC(CC(=O)NCc2ccco2)C(=O)N2CCc3c([nH]c4ccccc34)[C@]12C` (stereo partly drawn), the protection from apoptosis is reported as -1.53% (inactive). With `CCOc1ccc(CN2CCCN(C)CC2)cc1` the protection from apoptosis was -3.58% (inactive). With `CCOc1ccc(-n2c(O)c(/C=N/Nc3nc(C)cc(C)n3)c3ccccc3c2=O)cc1` the protection from apoptosis was 83.2% (active). For `Cc1noc(C)c1S(=O)(=O)N(C)C[C@H]1Oc2ccc(NC(=O)C3CC3)cc2C(=O)N([C@H](C)CO)C[C@@H]1C`, the protection from apoptosis was 4.52% (inactive). In the case of `CCCN(CC(=O)Nc1ccccc1C)C(=O)c1ccc2[nH]c3c(c2c1)CC(C)CC3` (stereo not drawn), the protection from apoptosis is reported as 8.11% (inactive). For `CC(=O)c1c(C)oc2ccc(NS(=O)(=O)c3ccccc3)cc12`, the protection from apoptosis was -0.111% (inactive). In the case of `COc1ccc(C(=O)C(C)OC(=O)c2cccc(S(=O)(=O)Nc3c(C)n(C)n(-c4ccccc4)c3=O)c2)cc1` (stereo not drawn), the protection from apoptosis is reported as -20.9% (inactive). With `COc1cccc2c(N/N=C/c3ccco3)cc(C)nc12` the protection from apoptosis was 0.451% (inactive). For `Clc1cccc(CN2COc3c(cc(Cl)c4cccnc34)C2)c1`, the protection from apoptosis was 85.5% (active). With `Cn1c(=O)[nH]c(=O)c2c1nc(N1CCN(CCO)CC1)n2CCSc1nc2ccccc2s1` the protection from apoptosis was 2.68% (inactive). With `COc1ccc(CCNC(=O)CSc2nc3[nH]ncc3c(=O)n2-c2cccc(C(F)(F)F)c2)cc1OC` the protection from apoptosis was 4.86% (inactive). In the case of `Cc1ccc(C)c(S(=O)(=O)N2CCN(c3ncnc4sccc34)CC2)c1`, the protection from apoptosis is reported as 112% (active). For `Cc1occc1C(=O)Nc1cccc(S(=O)(=O)N2CCOCC2)c1`, the protection from apoptosis was -3.05% (inactive). In the case of `O=C(Nc1ccccc1Cl)Nc1cccc2cccnc12`, the protection from apoptosis is reported as 15.9% (inactive). For `CN(C)c1nc(Nc2ccc(Cl)c(Cl)c2)nc(N(C)C)n1`, the protection from apoptosis was 2.44% (inactive). With `CCC(=O)/C(=C(/O)c1ccccc1)c1nc2ccccc2[nH]1` the protection from apoptosis was -5.02% (inactive). For `Cc1ccccc1NC(=O)CSC(=O)c1ccccc1`, the protection from apoptosis was -2.98% (inactive). With `COc1ccc(-c2nn(-c3ccccc3)cc2/C=N/Nc2ccccn2)cc1OC` the protection from apoptosis was 59.9% (inactive). With `NC(=O)C1CCN(C(=O)c2ccc(F)c(S(=O)(=O)N3CCOCC3)c2)CC1` the protection from apoptosis was 0.339% (inactive). In the case of `CC(C#N)OC(=O)c1cccnc1SCC(=O)Nc1ccc2c(c1)OCO2` (stereo not drawn), the protection from apoptosis is reported as 3.24% (inactive). With `CCN1CCN(C(c2cccnc2)c2cc(Cl)c3cccnc3c2O)CC1` (stereo not drawn) the protection from apoptosis was 92.4% (active). For `Cn1c(=O)[nH]c(=O)c2c1nc(N1CCN(C(c3ccccc3)c3ccccc3)CC1)n2CCO`, the protection from apoptosis was 99.9% (active). With `COC(=O)[C@]1(Cc2ccccc2)N[C@H](CN(C)S(=O)(=O)c2ccc(OC(F)(F)F)cc2)[C@@H]2C(=O)N(C)C(=O)[C@@H]21` the protection from apoptosis was -3.66% (inactive). For `C/C(=N\NC(=O)c1ccccc1F)c1ccccn1`, the protection from apoptosis was 92% (active). For `Nc1nc2n(n1)C(c1ccco1)CC(c1ccc(Cl)c(Cl)c1)N2` (stereo not drawn), the protection from apoptosis was 0.887% (inactive). For `Cc1occc(=O)c1OCc1ccc(F)cc1`, the protection from apoptosis was -6.87% (inactive). For `CCc1ccc(OCC2c3cc(OC)c(OC)cc3CCN2C(C)=O)cc1` (stereo not drawn), the protection from apoptosis was -2.37% (inactive). For `COC(=O)c1ccccc1NC(=S)NC(=O)c1ccccc1F`, the protection from apoptosis was 1.17% (inactive). In the case of `CC(=O)N1c2ccc(S(=O)(=O)N3CCCC(C(=O)Nc4cccc(Cl)c4)C3)cc2CC1C` (stereo not drawn), the protection from apoptosis is reported as 6.26% (inactive). With `CCCCCCCCn1c2c(c(=N)c3c1CCC3)CCCC2` the protection from apoptosis was 99.8% (active). In the case of `Cc1ccc(Nc2ccccc2N)cc1`, the protection from apoptosis is reported as -7.56% (inactive). With `CN(CC(=O)Nc1ccc(OC(F)F)cc1)S(=O)(=O)/C=C/c1ccccc1` the protection from apoptosis was -0.758% (inactive). For `S=c1[nH]nc(NCCc2ccccc2)s1`, the protection from apoptosis was -4.61% (inactive). With `CCCCCCCCCCOC(=O)Cn1c(COc2cccc(OC)c2)[n+](C)c2ccccc21` the protection from apoptosis was 109% (active). For `COc1ccc(S(=O)(=O)Nc2ccc3oc(C)c(C(C)=O)c3c2)cc1`, the protection from apoptosis was 87.4% (active). For `O=C(COC(=O)COc1cccc(F)c1)NCC1CCCCC1`, the protection from apoptosis was -3.55% (inactive). In the case of `O=S(=O)([N-]c1nc2ccccc2nc1-[n+]1ccc(Cc2ccccc2)cc1)c1ccc(Br)s1`, the protection from apoptosis is reported as 118% (active). For `FC(F)(F)c1nc2ccccc2nc1N/N=C/c1ccc(Cl)cc1`, the protection from apoptosis was 7.12% (inactive). For `COc1ccccc1S(=O)(=O)NCc1ccc(C(=O)N(C)Cc2ccc(F)cc2)cc1`, the protection from apoptosis was -4.62% (inactive). In the case of `Cc1cc(C)nc(N/N=C/c2ccc([N+](=O)[O-])o2)n1`, the protection from apoptosis is reported as -3.24% (inactive). With `O=C(CSc1ccccc1)Nc1cccc(S(=O)(=O)N2CCCCC2)c1` the protection from apoptosis was -5.41% (inactive). With `O=S(=O)(c1ccc(SCc2ccc(Br)cc2)nc1)N1CCOCC1` the protection from apoptosis was -8.12% (inactive). In the case of `COc1ccc(-c2nn(-c3ccccc3)cc2/C=C\C(=O)Nc2ccc(C(=O)O)cc2)cc1`, the protection from apoptosis is reported as 8.98% (inactive). In the case of `COc1ccc(Nc2ccc([N+](=O)[O-])cn2)cn1`, the protection from apoptosis is reported as -4.41% (inactive). In the case of `COc1cccc(OCc2cc(C(=O)N3CCN(C(=O)c4ccco4)CC3)no2)c1`, the protection from apoptosis is reported as -1.9% (inactive). In the case of `CC(C)CC[n+]1ccn(C2=C([O-])c3ccccc3C(=O)/C2=N\S(=O)(=O)c2ccccc2)c1`, the protection from apoptosis is reported as 95% (active). For `O=C(CCCO)N/N=C/c1cc(Br)ccc1O`, the protection from apoptosis was 2.57% (inactive). With `COC(=O)c1c(NC(=O)COc2ccc(Cl)cc2Cl)sc2c1CC(C)(C)NC2(C)C` the protection from apoptosis was 114% (active). For `CCOC(=O)C1CCN(CC(=O)Nc2ccc(OC)c(S(=O)(=O)N3CCCCC3)c2)CC1`, the protection from apoptosis was 0.731% (inactive). With `O=C(c1ccc(OC2CCN(Cc3ccccn3)CC2)cc1)N1CCCCCC1` the protection from apoptosis was -1.86% (inactive). For `COc1cccc(/C(C)=N/Nc2ncc(Cl)cc2Cl)c1`, the protection from apoptosis was -0.169% (inactive).
